Source: PubChem
HP1b binding inh: HP1-beta chromodomain-methylated histone interaction inhibition; P83916; AlphaScreen HP1-beta / biotin-H3K9me3 peptide binding; Potency, µM (top dose mostly 114 µM), for inactives: at the top dose activity change, negative = inhibition, hits mostly inhibitors; 390,000 tested, 0.56% active; further: potency means the concentration at half of the fitted maximal effect; nearly all actives have a fitted effect of over 70% in size
Target sequence (P83916 whole entry, looked up): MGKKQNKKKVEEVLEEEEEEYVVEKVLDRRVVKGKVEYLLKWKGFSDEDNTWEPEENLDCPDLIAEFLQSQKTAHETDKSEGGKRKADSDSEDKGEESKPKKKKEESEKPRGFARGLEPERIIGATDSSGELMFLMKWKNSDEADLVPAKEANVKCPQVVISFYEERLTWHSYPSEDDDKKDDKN
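AlphaScreen: HP1-beta (50 nM) preformed 30 min with biotin-H3(1-18)K9me3 peptide (50 nM) in PBS pH 7.4, 0.01% Tween-20. Compound added for 30 min at RT, then streptavidin donor/nickel chelate acceptor beads (10 ug/mL) for 30 min.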
JMJD2A Tudor: JMJD2A Tudor domain (human) inhibition. AlphaScreen JMJD2A-Tudor / H3K4me3 peptide binding. Potency, µM (top dose mostly 114 µM), for the others: top-dose activity change, negative = inhibition, usual class: inhibitors. 390,000 tested, 4.4% active; further: potency means the concentration at half of the fitted maximal effect; on the % scale 0 is the no-effect control and ±100 the full control effect; nearly all actives have a fitted effect of over 50% in size
G9a inh-1: blocks human histone lysine methyltransferase G9a. Q96KQ7. 350,000 tested, 8.8% active. G9a H3K9 monomethylation, AlphaScreen, 2 h. Potency, µM (doses to about 102 µM), for inactives: at the highest dose activity, negative = inhibition, most hits filed as inhibitors; further: potency means the concentration at half of the fitted maximal effect; on the % scale 0 is the no-effect control and ±100 the full control effect; nearly all actives have a fitted effect of over 75% in size
Target sequence (Q96KQ7 913-1193 limits assumed): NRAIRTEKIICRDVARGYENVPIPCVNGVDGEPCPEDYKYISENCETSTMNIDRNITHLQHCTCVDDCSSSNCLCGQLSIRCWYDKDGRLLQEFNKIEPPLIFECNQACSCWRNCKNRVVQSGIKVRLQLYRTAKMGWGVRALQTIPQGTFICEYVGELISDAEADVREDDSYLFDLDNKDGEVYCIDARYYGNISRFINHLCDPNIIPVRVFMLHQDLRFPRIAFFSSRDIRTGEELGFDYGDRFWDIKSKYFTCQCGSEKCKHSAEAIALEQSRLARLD
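Step 1: enzyme (final 20 nM) with compound, 15 min RT. Step 2: substrate peptide 500 nM and SAM 20 uM, 2 h RT. Step 3: anti-H3K9me1 antibody and AlphaScreen beads, 10 min, then plate read.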
Sfp inh: blocks B. subtilis Sfp PPTase activity. Q9F4F7. Biochemical Sfp PPTase activity, qHTS. Potency, µM, for inactives: largest response in the series, negative = inhibition, actives largely listed as inhibitors. 310,000 tested, 3.5% active;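 further: the enzyme is Sfp with the accession as filed and its product quenches rhodamine fluorescence; potency means the concentration at half of the fitted maximal effect; 0% = enzyme reaction without inhibitor and -100% = no enzyme wells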
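Fluorescence-quenching assay with 15 nM Sfp, 5 uM rhodamine-CoA and 12.5 uM BHQ-2-labelled ybbR peptide in pH 7.6 Hepes/MgCl2 buffer. Enzyme was pre-incubated with compound for 15 min at room temperature. Rate was taken from the 30-min fluorescence change (525/598 nm).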
BAZ2B block: BAZ2B (human) inhibition; 360,000 tested, 4.4% active; AlphaScreen BAZ2B-H3K14Ac peptide displacement; Potency, µM (top dose mostly 114 µM), for inactives: at the highest dose activity change, negative = inhibition, usual class: inhibitors; further: potency means the concentration at half of the fitted maximal effect; on the % scale 0 is the no-effect control and ±100 the full control effect; nearly all actives have a fitted effect of over 60% in size
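AlphaScreen displacement of biotin-H3(5-23)K14Ac peptide (50 nM final) from BAZ2B (50 nM final) in PBS pH 7.4, 0.01% Tween-20; complex preformed 30 min RT, then compounds (top 110 uM) 30 min RT, beads 20 min dark.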
L3MBTL1 inh-1: inhibitors of human L3MBTL1. Potency, µM (titrated, usually from 57.1 µM), for inactives: at the highest dose activity, negative = inhibition, hits mostly inhibitors. 230,000 tested, 0.66% active. Q9Y468. AlphaScreen L3MBTL1–H3K9me1 peptide binding; further: potency means the concentration at half of the fitted maximal effect; on the % scale 0 is the no-effect control and ±100 the full control effect; nearly all actives have a fitted effect of over 60% in size
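Read-out is AlphaScreen signal from streptavidin donor and nickel chelate acceptor beads (10 ug/mL final each) bridging L3MBTL1 (50 nM) and biotinylated K9-monomethylated H3(1-15) peptide (75 nM), after 30 min compound exposure at room temperature.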
Sfp PPTase conf: Sfp phosphopantetheinyl transferase inhibition, confirmation; Potency, µM (doses to about 114 µM), for the others: at the top dose activity change, negative = inhibition, most hits filed as inhibitors; AID 2701; Sfp PPTase enzymatic assay, qHTS titration; 380 tested, 79% active; shares compounds with Sfp inh;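 further: potency means the concentration at half of the fitted maximal effect; plate controls were uninhibited Sfp reaction for no effect and no enzyme control for full effect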
Target sequence (Q9F4F7 whole entry, looked up): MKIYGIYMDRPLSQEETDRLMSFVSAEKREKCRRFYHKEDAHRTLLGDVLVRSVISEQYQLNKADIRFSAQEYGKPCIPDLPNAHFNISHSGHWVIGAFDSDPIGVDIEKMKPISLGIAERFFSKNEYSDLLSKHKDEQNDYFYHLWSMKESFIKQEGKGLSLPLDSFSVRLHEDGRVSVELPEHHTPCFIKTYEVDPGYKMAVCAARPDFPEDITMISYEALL
Sfp gel assay: Inhibits Bacillus subtilis Sfp phosphopantetheinyl transferase; 210 tested, 20% active; purified Sfp, gel-based phosphopantetheinylation read-out; Potency, µM, usual class: inhibitors; AID 2707; shares compounds with Sfp inh;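 active means potency below 100 µM; inconclusive means dose-dependent response but potency above 100 µM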;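 further: band intensities scaled against SCH202676 control wells before curve fitting; potency is an IC50 for inhibitors of Sfp transfer activity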
L3MBTL1 inh-2: validation of human L3MBTL1 methyl-lysine binding inhibitors; shares compounds with L3MBTL1 inh-1; L3MBTL1 methyl-lysine binding inhibition, biochemical qHTS; Potency, µM, most hits filed as inhibitors; 500 tested, 91% active; further: potency means the concentration at half of the fitted maximal effect; nearly all actives have a fitted effect of over 70% in size
AlphaScreen ctr2: AlphaScreen signal inhibition, L3MBTL1 hit counter-screen. Potency, µM (highest dose often 57.1 µM), for inactives: at the top dose activity change, negative = inhibition, actives largely listed as inhibitors. 500 tested, under 10 active. AID 602224. AlphaScreen counterscreen, signal inhibition. shares compounds with L3MBTL1 inh-1; further: potency means the concentration at half of the fitted maximal effect; 0% is about no effect
G9a inh-2: confirmation of human histone methyltransferase G9a inhibitors; G9a H3K9 monomethylation, AlphaScreen, 2 h; shares compounds with JMJD2A Tudor; 370 tested, 89% active; AID 588344; Potency, µM, usual class: inhibitors; further: potency means the concentration at half of the fitted maximal effect; nearly all actives have a fitted effect of over 65% in size
* hit, by the source's call; i = inactive; ? = inconclusive; · = no result given; ! = a repeat was not active; [ ] = dose if it differs, or a comment. Hits are enriched below; roughly 12% of the tested compounds scored in any of these assays. Unless noted, the call rests on the fitted dose curve; in most records, active means well fitted curve in the direction sought with a large enough effect; inconclusive means small, poorly fitted or top-dose-only effect, or another doubt; inactive means no such curve, though single readings can be large; an effect the other way counts as inactive or inconclusive.

SMILES	HP1b binding inh	JMJD2A Tudor	G9a inh-1	Sfp inh	BAZ2B block	L3MBTL1 inh-1	Sfp PPTase conf	Sfp gel assay	others
COc1ccccc1C(=O)NC(=O)Nc1c(C)cc(C)cc1C	36%	-6%	8%	-2%	1%	·	·	·
Nc1c(C(=O)Nc2ccccc2)sc2nc(-c3cccnc3)ccc12	·	·	?	7.9µM*	-26%	·	30µM*	?
CCOC(=O)c1c(-c2ccc(C)o2)csc1NC(=O)COC(=O)c1cccs1	33%	-16%	10µM*	10µM*	-3%	-15%	21µM*	?
Cc1ccc(-c2cc(C(=O)N/N=C\c3cnn(C)c3C)c3ccccc3n2)cc1C	-16%	8%[11.4 µM]	12%[12.7 µM]	-6%	-25%	·	·	·
COc1ccccc1Sc1nc(-c2ccccn2)ncc1OC	37%	89µM*	?	-3%	22µM*	4µM*	·	·	L3MBTL1 inh-2=19*;AlphaScreen ctr2=-21%
COCCN=C1NN=C(c2cc(C)n(CC3CCCO3)c2C)CS1 (stereo not drawn)	-20%	-33%	?	-29%	-15%	4%[11.4 µM]	·	·
CSc1cccc(NC(=O)CN2CCN(Cc3ccccc3C)S2(=O)=O)c1	27%	-6%	5%[59 µM]	·	-17%	·	·	·
O=C(O)CCc1ccc(-c2cccs2)o1	?	100µM*	?	2.8µM*	56µM*	·	6.6µM*	·	G9a inh-2=7.9*
Cc1ccc2oc(C(=O)N(Cc3cccc(F)c3)C3CCS(=O)(=O)C3)c(C)c2c1 (stereo not drawn)	13%	-31%	-3%[59 µM]	·	-19%	·	·	·
O=C(c1ccccc1)c1ccc2nc(-c3ccco3)c(-c3ccco3)nc2c1	16µM*	13µM*	3.2µM*	7.1µM*	14µM*	7.9µM*	·	·	L3MBTL1 inh-2=7.5*;AlphaScreen ctr2=-27%
O=C(CCN1CCC(c2ccccc2)C1)c1ccc2c(c1)OCCO2 (stereo not drawn)	13%	-24%	7.9µM*	50µM*	?	·	·	·	G9a inh-2=5.1*
O=C(CN1CCSc2ccccc21)N1CCCCC1	20%[57 µM]	-14%	-7%[59 µM]	·	-12%	·	·	·
Cn1cc(C[C@H](C(=O)O)N2C(=O)c3ccc(C(=O)O)cc3C2=O)c2ccccc21	·	-24%	-1%[12.7 µM]	?	-37%	-4%	·	·
Cc1[nH]c2ccccc2c1C(=O)CSc1nc2cc(S(=O)(=O)N3CCCCC3)ccc2o1	29%	-14%[57.1 µM]	-26%	10%	-5%	-6%	·	·
CCOC(=O)c1c(NC(=O)c2ccc(C)c(C)c2)sc2c1CCCCC2	49%	15%	16%[59 µM]	·	9%	·	·	·
Cc1c(CC(=O)N[C@H](C(=O)O)C(C)C)c(=O)oc2cc3c(cc12)CCC(C)(C)O3	8%	?	-29%	6%	5%	·	·	·
COc1cccc(CNc2ccc(N3CCC(C)CC3)cc2)c1OC	-69%	20µM*	?	10µM*	40µM*	?	?	i	G9a inh-2=2*
COc1ccc(NC(=O)c2ccc(-c3ccc(C(C)=O)cc3)o2)cn1	-19%	-27%	1.6µM*	·	2%	8%	·	·	G9a inh-2=?
O=C(O)c1ccc(S(=O)(=O)Nc2ccc(O)c(Sc3nc4ccccc4s3)c2)cc1	3%	89µM*	·	-21%	?	22µM*	·	·	L3MBTL1 inh-2=7.5*;AlphaScreen ctr2=-5%
Cc1nn(CCc2nc(-c3ccco3)cs2)c2[nH]c(=O)cc(C(F)(F)F)c12	?	79µM*	?	?	?	35µM*	·	·	L3MBTL1 inh-2=21*;AlphaScreen ctr2=3%
OCCn1c(CSc2nnc(-c3ccco3)n2-c2ccccc2)nc2ccc(Cl)cc21	30%	?	?	4µM*	-5%	-20%	12µM*	i
O=C(Nc1ccc2c(c1)OCO2)N1CCN(Cc2ccco2)CC1	0%	-18%	-26%	8%	15%	-9%	·	·
O=C(CSc1ccccc1)Nc1nnc(COc2ccc(Cl)cc2)s1	?	56µM*	1.4µM*	14µM*	50µM*	4%	5.9µM*	·
COc1cc2c(cc1OC)CN(CC(=O)Nc1ccccc1C(=O)NCc1ccccc1)CC2	8%	-30%	14%	3%	?	·	·	·
Cc1ccc(CNC(=O)Cn2ccn(-c3ccc(C)c(C)c3)c(=O)c2=O)cc1	27%	-3%	-5%[59 µM]	·	0%	·	·	·
SMILES	HP1b binding inh	JMJD2A Tudor	G9a inh-1	Sfp inh	BAZ2B block	L3MBTL1 inh-1	Sfp PPTase conf	Sfp gel assay	others
CCOC(=O)c1c(N2C(=O)CC(Sc3ccccc3C(=O)O)C2=O)sc2c1CCCC2 (stereo not drawn)	8%	?	·	3.5µM*	50µM*	1%	42µM*	·
COCCCNC(=O)/C(C#N)=C/c1ccc(OCC(=O)O)c(OC)c1	?	50µM*	13µM*	9%	20µM*	3.5µM*	·	·	L3MBTL1 inh-2=2.1*;AlphaScreen ctr2=?
COc1cc(OC)nc(NC(=O)NS(=O)(=O)c2ccccc2Cl)n1	26%	6%	0%[59 µM]	5%	-2%	2%	·	·
COc1ccc(N2CCN(Cc3cc4c(cc3O)CCC4)CC2)cc1	-53%	16µM*	?	-19%	32µM*	·	·	·
c1ccc(-c2nnc(CN3CCCc4ccccc43)o2)cc1	-22%	-27%[11.4 µM]	?	14µM*	?	·	47µM*	?
COc1ccc(C(=O)N(Cc2ccco2)Cc2ccccc2F)cc1Cl	51%	-26%	14%[59 µM]	·	-2%	·	·	·
COc1ccc(CNC(=O)c2nn(-c3ccccc3)cc2OC)cc1	13%	-12%	11%	-13%	-3%	·	·	·
O=C(CCCN1C(=O)/C(=C/c2ccco2)SC1=S)Nc1ccccc1C(=O)O	-17%	89µM*	·	50µM*	40µM*	7.1µM*	·	·	L3MBTL1 inh-2=3.4*;AlphaScreen ctr2=0%
Cc1ccc(CNC(=O)c2sc3nc4n(c(=O)c3c2C)CCCCC4)cc1	48%	-14%	?	·	-33%	·	·	·
COc1cc2nc(N3CCN(C(=O)C4CCCO4)CC3)nc(N)c2cc1OC (stereo not drawn)	7%	?	?	56µM*!	2%	5%	0%	?
CN(C)CCNC(=O)c1c(O)c2c([nH]c1=O)CCCC2	3%	-13%	-13%[12.7 µM]	9%	-35%	·	·	·
